# Source: PubChem
# Pf growth 96h – inhibits malaria parasite growth, 96 h | P. falciparum luciferase reporter growth, 96 h | 320,000 compounds, 6.9% hits | Potency, µM (series often up to 28.7 µM), for the others: at the top dose activity change, negative = inhibition, hits mostly inhibitors; further: potency means the concentration at half of the fitted maximal effect; on the % scale 0 is the no-effect control and ±100 the full control effect
#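 Parasite growth measured via integrated firefly luciferase reporter in P. falciparum. Infected erythrocytes at 2% hematocrit, 0.05% parasitemia final were treated 96 hours at 37 C under 5% CO2, and luminescence was read.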
# HCV inh – HCV inhibition; Huh7.5.1 HCVcc-Cre infection, luciferase reporter, 44 h; Potency, µM (highest dose often 41.8 µM), without a hit: at the highest dose activity change, negative = inhibition, usual class: inhibitors; 340,000 compounds, 3.4% hits; further: potency means the concentration at half of the fitted maximal effect; on the % scale 0 is the no-effect control and ±100 the full control effect
#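 Reporter virus HCVcc-Cre (~0.5 moi) infects cells exposed to compound; seeding density 1,000 cells/well with 4 h settling beforehand. Luminescence, 15 sec read, taken 44 h post-infection following a 15 min RT substrate incubation.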
# Shiga toxin inh – inhibitors of Shiga toxin in Vero cells | Vero cells, Shiga toxin protein synthesis inhibition reporter | inhibition, % at 38.7 µM | 290,000 compounds, 9.2% hits | AID 2315; in the data active means inhibition mostly above about 28%, no sharp cut-off; inactive means mostly below about 43%; further: 0% is about no effect
# Pf growth 48h – inhibits P. falciparum growth in the first generation, 48 h | P. falciparum luciferase growth in erythrocytes, 48 h | Potency, µM (highest dose often 28.7 µM), inactives show at the top dose activity change, negative = inhibition, actives largely listed as inhibitors | 310,000 compounds, 5.9% hits | AID 504832; further: potency means the concentration at half of the fitted maximal effect; on the % scale 0 is the no-effect control and ±100 the full control effect
#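 Luciferase-expressing parasites in RBCs, 2% Hct / 0.1% parasitemia final; RPMI 1640 + 0.5% Albumax; 37 C, 5% CO2, one generation; luminescence read-out, lower signal = inhibition.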
# CHX counter – affects cycloheximide protein synthesis inhibition readout, counter-screen. max response, %. 300,000 compounds, 12% hits. cell reporter, cycloheximide protein synthesis inhibition counterscreen; in the data active means max response mostly above about 13%, no sharp cut-off; inactive means mostly below about 14%; further: read at 38.3 µM for the half of the compounds with a filed dose; 0% is about no effect
# HCMV antiviral – human cytomegalovirus inhibition | HFF cells, HCMV-luciferase reporter, 72 h; stronger effect = lower value | activity change, negative = inhibition, % at 57.5 µM | 410,000 compounds, 4.5% hits; in the data active means activity change below about -60%; inconclusive means no clear call, values can overlap the other calls; inactive means above about -39%; further: on the % scale 0 is the no-effect control and ±100 the full control effect
#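 Human foreskin fibroblasts infected with luciferase-reporter HCMV at MOI 1 PFU/cell, compounds at two doses. Luciferase measured 72 h post infection; normalized to buffer-only basal and Salinomycin (10uM) controls.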
# * marks the source's active call; other numbers are inactive results; ? = inconclusive; . = no result shown; [ ] = another dose, or the depositor's remark. Only some compounds are listed: those with a hit (about 21% of all), similar ones and a draw of the others. Unless noted, the call rests on the fitted dose curve; in most records, active means well fitted inhibition curve with a large enough effect; inconclusive means small, poorly fitted or top-dose-only effect, or another doubt; inactive means no such curve, though single readings can be large or run the other way.
SMILES,Pf growth 96h,HCV inh,Shiga toxin inh,Pf growth 48h,CHX counter,HCMV antiviral
CC(Sc1nnnn1C)C(=O)Nc1ccc2c(c1)OCCO2 (centres undefined),71%,17%,115*,78%,29*,42
Cc1cccc(NC(=O)NC2CCCc3ccccc32)c1 (centres undefined),37%,-24%,14,-15%,7,6
CCC1CN(C(=O)Nc2ccccc2F)c2cc(C)ccc2O1 (centres undefined),.,.,.,.,.,11
CCOc1cc(/C=C2\CN(CC)C/C(=C\c3ccc(O)c(OCC)c3)C2=O)ccc1O,2.1µM*,4.5µM*,3,2.1µM*,24*,-101*
CC(C)c1ccc(NC(=O)C(c2ccccc2)N2CCN(C(=O)c3ccco3)CC2)cc1 (centres undefined),?,-7%,125*,9.3µM*,55*,50
Cc1occc1-c1nnc(SCC(=O)Nc2ccccc2)n1C,2%,-7%,25,5%,5,?
C=CCN(CC=C)S(=O)(=O)c1ccc(C(=O)Nc2nnc(CSC)o2)cc1,?,?,-10,12µM*,-1,-32
CC(=N\Nc1ccc(Cl)cc1)/C(=N/O)C(=O)Nc1ccccc1,39%,4%,-5,33%,-5,36
Cc1ccc(OCC(=O)NCC(c2ccc(Cl)cc2)N2CCCCC2)cc1 (centres undefined),.,.,.,.,.,-9
CCOc1ccc(-c2c(C)nn3c(C)c(C(=O)NCCc4ccc(C)cc4)cnc23)cc1OCC,.,.,.,.,.,-10
Cc1ccc(C)c(C(O)c2ncc(-c3ccc4ccccc4c3)[nH]2)c1 (centres undefined),.,.,.,.,.,36
O=C(CC[C@H]1O[C@@H](n2ccc(=O)[nH]c2=O)[C@H](O)[C@@H]1O)NCCN1CCOCC1,.,.,.,.,.,28
NC(=O)c1ccc(NCC2COc3ccccc3O2)c([N+](=O)[O-])c1 (centres undefined),36%,-2%,29,57%,33*,49
CC(=O)c1cccc(NC(=O)c2ccoc2C)c1,-4%,-8%,25,24%,7,-28
CCC(=O)Nc1ccc(S(=O)(=O)Nc2cccnc2)cc1,2%,4%,-18,12%,-3,2
CCOC(=O)c1c(CSc2nc(C)cc(C)c2C#N)n(C)c2cc(Br)c(OC(C)=O)cc12,?,?,-10,?,-1,-94*
Cc1noc(C)c1C(=O)N1CCC1(C)C(=O)NS(=O)(=O)c1ccc(Cl)cc1 (centres undefined),.,.,.,.,.,-22
Cc1cc(C(=O)OCC(=O)N2CC(=O)Nc3ccccc32)c(C)n1-c1ccc(F)cc1,2.6µM*,?,2,4.7µM*,6,-30
Cc1csc(SCC(=O)c2c(N)n(CC(C)C)c(=O)n(C)c2=O)n1,.,16µM*,-8,6%,-4,-75*
Cc1ccccc1C1c2[nH]c3ccccc3c2CCN1C(=O)c1ccc(=O)n(C)n1 (centres undefined),13µM*,1%,9,?,-2,-12
Cc1ccc(C(=O)Nc2cccc(Oc3ccccc3)c2)o1,37%,?,34,.,30*,-20
Cc1cccc(CN2CCC(C(=O)Nc3ccc(Oc4cccnc4)cc3)CC2)c1,14%,?,-1,13µM*,-3,-25
CC(=O)c1cccc(OCc2cc(C(=O)N3C[C@H]4CC[C@H]3C4)no2)c1,?,?,82*,41%,50*,0
COc1ccc(-c2cc(OC(=O)c3cccc(C)c3)c3c(C)oc(C)c3c(=O)c2)cc1,.,.,.,.,.,12
O=C(NCc1nc2ccccc2[nH]1)c1c(F)c(F)c(F)c(F)c1F,40%[5.75 µM],-13%,12,-17%,-5,-40
SMILES,Pf growth 96h,HCV inh,Shiga toxin inh,Pf growth 48h,CHX counter,HCMV antiviral
O=C(CN1CCCCC1)Nc1ccccc1NC(=O)CN1CCCCC1,63%,-14%,6,2%,-4,26
COc1cc(C2Oc3cc(C4Oc5cc(O)cc(O)c5C(=O)C4O)ccc3OC2CO)ccc1O (centres undefined),7%,?,-10,0%,6,-67*
CC(C)[C@H](NC(=O)c1ccccc1)C(=O)Nc1ccc2c(c1)OCO2,?,-13%,.,?,.,4
Cc1ccc(C(=O)N2CCN(S(=O)(=O)c3ccc(C(C)C)cc3)CC2)s1,?,-18%,.,?,.,-11
Cc1ccnc2nc(NC(=O)c3ccccc3Cl)nn12,.,.,.,.,.,-7
Cc1cccc(C(=O)OCC(=O)N(C)c2ccccc2)c1C,15%,3%,35*,8%,14*,?
COc1cccc(-c2cc(=O)c3cc(NC(=O)c4ccc(Cl)cc4)ccc3[nH]2)c1,10%,1%[8.37 µM],-12,0%,-2,-36
Cc1ccc(/C=N/N2CCCCC2)o1,41%,19%,56*,30%,39*,21
Cc1cc(=O)n2c(C(=O)Nc3ccc(F)c(Cl)c3)c(C(=O)Nc3cccc(C)c3C)sc2n1,.,.,.,.,.,6
CCC1Cc2[nH]c(=S)[nH]c(=O)c2C(c2ccc(Cl)cc2)O1 (centres undefined),.,.,.,.,.,-1
O=C1CCCCN1CCC(=O)N1CCCC(N2CCN(c3cccc(Cl)c3)CC2)C1 (centres undefined),-13%,3%,35*,56%,24*,20
Cc1ccc(C)c(N(C(=O)c2snc(C(N)=O)c2N)C(C(=O)NCC2CCCO2)c2ccc(C)o2)c1 (centres undefined),20%,?,-6,?,2,-7
COc1ccc(NCC(=O)N/N=C/C2CCCCC2)cc1,0%,6%,-4,3%,1,-14
COCCN1C(=O)COCc2cc(-c3ccc(N(C)C)cc3)ccc21,.,.,.,.,.,47
CC(=O)Nc1ccc(OCc2nnc(-c3ccc(Cl)cc3)o2)cc1,12%,-14%,58,0%,20*,42
Cc1cc(C(=O)COc2ccc(C#N)cc2)c(C)n1-c1ccc2c(c1)OCO2,?,-20%,2,?,3,-66*
COc1ccc2cc([C@H](C#N)C3CCCC3)ccc2c1,.,.,.,.,.,-9
CCN(CC)S(=O)(=O)c1cccc(-c2nnc(-c3ccc(C)cc3)o2)c1,.,?,-7,-22%,3,-23
CC(=O)N1N=C(c2ccncc2)CC1c1ccccc1O (centres undefined),?,2%,-2,13%,3,-39
CC1CCCCC1NC(=O)Cn1cccc1C(=O)c1ccccc1 (centres undefined),-11%,0%,25,-1%,15*,-24
CCO[C@@H]1OC(C(=O)N2CCN(Cc3ccc4c(c3)OCO4)CC2)=C[C@H](c2ccc3c(c2)OCO3)[C@H]1CCCO,3.3µM*,2%,-7,?,-1,1
Fc1ccc(NC(=S)NCc2ccccc2)cc1,15µM*,-2%,11,14%,-1,-19
O=C(c1cc([N+](=O)[O-])ccc1N1CCOCC1)N1CCN(c2ccccc2)CC1,-22%,.,-3,-14%,-4,-87*
CCN(c1ccccc1)S(=O)(=O)c1ccc(Cl)c(NC(=O)COC(=O)c2ccc(O)cc2)c1,12µM*,?,20,?,0,-28
CC(C)N1CCN(c2ccc(OC[C@H]3CO[C@](Cn4cncn4)(c4ccc(Cl)cc4Cl)O3)cc2)CC1,9.3µM*,?,.,13µM*,.,-99*
